# Measurements as given in ChEMBL document CHEMBL1961873, “Compounds: GSK PKIS; Assays: Nanosyn kinase panel” (2012).
# Tests used:
# [1] = target: Mitogen-activated protein kinase 3 (Homo sapiens) (UniProt P27361); settings: at 1 µM;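 note: values are mean percent inhibition of MAPK3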
# [2] = target: SRSF protein kinase 3 (Homo sapiens) (UniProt Q9UPE1); settings: at 0.1 µM
# [3] = target: SRSF protein kinase 3 (Homo sapiens) (UniProt Q9UPE1); settings: at 1 µM
# [4] = target: Mitogen-activated protein kinase 14 (Homo sapiens) (UniProt Q16539); settings: at 0.1 µM
# Mitogen-activated protein kinase 14 (Homo sapiens), sequence (Q16539 whole entry): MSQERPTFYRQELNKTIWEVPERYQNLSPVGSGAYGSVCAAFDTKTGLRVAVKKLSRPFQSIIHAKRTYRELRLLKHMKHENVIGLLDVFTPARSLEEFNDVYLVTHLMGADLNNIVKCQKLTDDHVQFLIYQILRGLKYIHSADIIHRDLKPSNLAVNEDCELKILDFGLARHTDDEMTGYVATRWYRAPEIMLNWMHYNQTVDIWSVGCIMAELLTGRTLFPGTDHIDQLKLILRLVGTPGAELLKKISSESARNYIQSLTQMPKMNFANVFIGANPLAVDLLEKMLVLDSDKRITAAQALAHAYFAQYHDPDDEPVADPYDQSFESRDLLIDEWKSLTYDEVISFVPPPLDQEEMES
# [5] = target: Mitogen-activated protein kinase 14 (Homo sapiens) (UniProt Q16539); settings: at 1 µM
# [6] = target: Mitogen-activated protein kinase 11 (Homo sapiens) (UniProt Q15759); settings: at 0.1 µM
# Mitogen-activated protein kinase 11 (Homo sapiens), sequence (Q15759 whole entry): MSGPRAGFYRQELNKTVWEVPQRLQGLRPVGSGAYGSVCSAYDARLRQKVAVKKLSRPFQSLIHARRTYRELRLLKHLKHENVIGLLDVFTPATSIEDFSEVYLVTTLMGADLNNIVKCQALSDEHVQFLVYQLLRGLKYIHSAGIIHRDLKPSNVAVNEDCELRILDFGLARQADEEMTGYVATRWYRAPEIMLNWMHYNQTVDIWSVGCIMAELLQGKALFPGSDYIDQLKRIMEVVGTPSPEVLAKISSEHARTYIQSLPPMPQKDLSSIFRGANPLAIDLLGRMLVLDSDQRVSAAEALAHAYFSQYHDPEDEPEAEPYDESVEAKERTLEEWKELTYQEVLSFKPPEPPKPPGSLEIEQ
# [7] = target: Mitogen-activated protein kinase 11 (Homo sapiens) (UniProt Q15759); settings: at 1 µM
# [8] = target: T1, Mitogen-activated protein kinase 13 (Homo sapiens) (UniProt O15264); settings: at 0.1 µM
# T1 sequence (whole entry): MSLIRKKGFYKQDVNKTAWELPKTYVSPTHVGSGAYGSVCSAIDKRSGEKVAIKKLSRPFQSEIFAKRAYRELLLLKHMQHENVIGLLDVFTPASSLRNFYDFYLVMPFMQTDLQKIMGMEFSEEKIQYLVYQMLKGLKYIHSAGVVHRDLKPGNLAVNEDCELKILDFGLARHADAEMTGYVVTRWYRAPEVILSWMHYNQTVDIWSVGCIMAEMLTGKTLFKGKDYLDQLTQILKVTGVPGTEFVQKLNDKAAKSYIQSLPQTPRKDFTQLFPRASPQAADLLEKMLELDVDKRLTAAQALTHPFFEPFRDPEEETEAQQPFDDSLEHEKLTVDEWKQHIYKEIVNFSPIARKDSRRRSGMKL
# [9] = target: T1, Mitogen-activated protein kinase 13 (Homo sapiens); settings: at 1 µM
# [10] = target: T2, Mitogen-activated protein kinase 12 (Homo sapiens) (UniProt P53778); settings: at 0.1 µM
# T2 sequence (whole entry): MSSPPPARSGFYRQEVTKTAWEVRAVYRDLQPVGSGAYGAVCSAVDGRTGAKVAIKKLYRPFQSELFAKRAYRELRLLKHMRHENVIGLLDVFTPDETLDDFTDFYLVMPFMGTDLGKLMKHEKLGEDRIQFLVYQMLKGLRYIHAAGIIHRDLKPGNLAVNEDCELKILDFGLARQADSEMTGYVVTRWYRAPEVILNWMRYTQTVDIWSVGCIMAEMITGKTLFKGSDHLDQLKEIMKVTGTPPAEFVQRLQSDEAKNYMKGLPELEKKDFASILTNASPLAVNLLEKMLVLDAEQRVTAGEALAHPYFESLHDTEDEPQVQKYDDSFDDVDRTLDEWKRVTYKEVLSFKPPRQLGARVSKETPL
# [11] = target: T2, Mitogen-activated protein kinase 12 (Homo sapiens); settings: at 1 µM
# [12] = target: SRSF protein kinase 1 (Homo sapiens) (UniProt Q96SB4); settings: at 0.1 µM
# SRSF protein kinase 1 (Homo sapiens), sequence (Q96SB4 whole entry, canonical isoform): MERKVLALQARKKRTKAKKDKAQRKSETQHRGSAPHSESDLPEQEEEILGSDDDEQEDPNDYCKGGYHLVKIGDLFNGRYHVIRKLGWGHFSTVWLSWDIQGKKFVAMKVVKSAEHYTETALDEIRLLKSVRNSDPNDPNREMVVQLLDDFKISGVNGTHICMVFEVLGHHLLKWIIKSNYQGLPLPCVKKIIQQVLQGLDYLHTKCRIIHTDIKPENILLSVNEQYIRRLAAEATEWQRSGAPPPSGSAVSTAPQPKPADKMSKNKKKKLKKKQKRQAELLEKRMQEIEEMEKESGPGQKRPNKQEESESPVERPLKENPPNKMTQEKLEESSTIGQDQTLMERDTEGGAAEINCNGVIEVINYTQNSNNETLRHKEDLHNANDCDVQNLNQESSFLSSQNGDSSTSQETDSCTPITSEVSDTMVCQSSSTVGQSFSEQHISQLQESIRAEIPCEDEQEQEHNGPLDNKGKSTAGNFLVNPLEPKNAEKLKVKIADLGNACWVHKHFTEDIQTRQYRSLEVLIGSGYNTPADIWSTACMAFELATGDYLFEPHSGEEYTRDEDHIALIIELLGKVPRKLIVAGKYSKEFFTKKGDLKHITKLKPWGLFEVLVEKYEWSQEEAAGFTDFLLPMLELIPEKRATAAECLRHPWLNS
# [13] = target: SRSF protein kinase 1 (Homo sapiens) (UniProt Q96SB4); settings: at 1 µM
# [14] = target: Phosphatidylinositol 4,5-bisphosphate 3-kinase catalytic subunit alpha isoform (Homo sapiens) (UniProt P42336); settings: at 0.1 µM
# Phosphatidylinositol 4,5-bisphosphate 3-kinase catalytic subunit alpha isoform (Homo sapiens), sequence (P42336 whole entry, canonical isoform): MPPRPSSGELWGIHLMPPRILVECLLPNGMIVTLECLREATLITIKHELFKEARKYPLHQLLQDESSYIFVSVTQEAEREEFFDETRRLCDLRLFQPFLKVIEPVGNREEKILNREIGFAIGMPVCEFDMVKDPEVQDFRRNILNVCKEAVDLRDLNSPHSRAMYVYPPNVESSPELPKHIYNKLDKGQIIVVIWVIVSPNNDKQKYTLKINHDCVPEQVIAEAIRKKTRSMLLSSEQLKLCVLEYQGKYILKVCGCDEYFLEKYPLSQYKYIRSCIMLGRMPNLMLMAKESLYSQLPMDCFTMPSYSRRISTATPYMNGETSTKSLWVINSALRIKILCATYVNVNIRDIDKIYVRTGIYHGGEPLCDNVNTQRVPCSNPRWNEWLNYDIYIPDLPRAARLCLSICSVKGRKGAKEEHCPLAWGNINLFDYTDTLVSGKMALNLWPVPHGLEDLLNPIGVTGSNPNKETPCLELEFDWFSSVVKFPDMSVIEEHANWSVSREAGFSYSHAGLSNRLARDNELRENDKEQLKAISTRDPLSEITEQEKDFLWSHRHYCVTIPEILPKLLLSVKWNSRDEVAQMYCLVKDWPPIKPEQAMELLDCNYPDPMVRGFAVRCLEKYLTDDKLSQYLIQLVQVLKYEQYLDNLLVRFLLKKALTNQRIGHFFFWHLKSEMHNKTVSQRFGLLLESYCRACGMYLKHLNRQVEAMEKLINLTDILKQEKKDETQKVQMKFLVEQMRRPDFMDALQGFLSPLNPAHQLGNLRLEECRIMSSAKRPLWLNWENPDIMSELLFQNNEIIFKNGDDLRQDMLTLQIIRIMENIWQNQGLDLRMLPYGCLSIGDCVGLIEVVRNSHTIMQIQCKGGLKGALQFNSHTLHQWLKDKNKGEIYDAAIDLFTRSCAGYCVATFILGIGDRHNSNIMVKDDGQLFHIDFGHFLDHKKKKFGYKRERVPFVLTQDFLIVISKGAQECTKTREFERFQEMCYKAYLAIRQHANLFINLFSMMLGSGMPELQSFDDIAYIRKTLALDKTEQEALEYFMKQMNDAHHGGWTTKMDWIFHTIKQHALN
# [15] = target: Phosphatidylinositol 4,5-bisphosphate 3-kinase catalytic subunit alpha isoform (Homo sapiens) (UniProt P42336); settings: at 1 µM
# [16] = target: T3, Phosphatidylinositol 4,5-bisphosphate 3-kinase catalytic subunit delta isoform (Homo sapiens) (UniProt O00329); settings: at 0.1 µM
# T3 sequence (whole entry): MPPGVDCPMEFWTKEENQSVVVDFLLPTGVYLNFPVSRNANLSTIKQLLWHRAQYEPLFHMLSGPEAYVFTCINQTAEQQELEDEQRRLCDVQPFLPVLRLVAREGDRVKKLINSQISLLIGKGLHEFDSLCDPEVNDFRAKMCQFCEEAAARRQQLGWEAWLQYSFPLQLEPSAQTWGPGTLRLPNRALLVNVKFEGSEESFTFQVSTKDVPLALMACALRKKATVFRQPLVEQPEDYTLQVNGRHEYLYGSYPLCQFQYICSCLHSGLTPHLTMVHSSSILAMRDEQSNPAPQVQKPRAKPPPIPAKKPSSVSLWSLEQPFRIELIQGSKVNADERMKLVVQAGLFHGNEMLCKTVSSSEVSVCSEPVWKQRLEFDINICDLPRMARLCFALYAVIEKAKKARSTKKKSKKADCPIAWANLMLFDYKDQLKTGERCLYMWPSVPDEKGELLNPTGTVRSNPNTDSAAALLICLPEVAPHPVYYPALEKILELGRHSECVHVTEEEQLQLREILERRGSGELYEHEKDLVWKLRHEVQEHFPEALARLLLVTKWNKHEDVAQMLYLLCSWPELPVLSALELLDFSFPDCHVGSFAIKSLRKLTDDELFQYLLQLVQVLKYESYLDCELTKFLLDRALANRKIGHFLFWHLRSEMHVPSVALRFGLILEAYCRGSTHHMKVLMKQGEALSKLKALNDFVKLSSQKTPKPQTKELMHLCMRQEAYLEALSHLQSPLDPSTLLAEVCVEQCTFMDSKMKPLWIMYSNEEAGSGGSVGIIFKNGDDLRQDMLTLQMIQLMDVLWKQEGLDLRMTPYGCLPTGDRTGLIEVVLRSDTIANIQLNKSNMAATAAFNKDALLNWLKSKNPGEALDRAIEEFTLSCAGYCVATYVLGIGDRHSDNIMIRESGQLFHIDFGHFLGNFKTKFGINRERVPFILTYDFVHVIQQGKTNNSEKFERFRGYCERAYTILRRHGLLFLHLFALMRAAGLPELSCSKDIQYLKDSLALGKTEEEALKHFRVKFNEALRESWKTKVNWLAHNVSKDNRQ
# [17] = target: T3, Phosphatidylinositol 4,5-bisphosphate 3-kinase catalytic subunit delta isoform (Homo sapiens); settings: at 1 µM
# [18] = target: Phosphatidylinositol 4-kinase beta (Homo sapiens) (UniProt Q9UBF8); settings: at 0.1 µM
# Phosphatidylinositol 4-kinase beta (Homo sapiens), sequence (Q9UBF8 2-816 limits assumed): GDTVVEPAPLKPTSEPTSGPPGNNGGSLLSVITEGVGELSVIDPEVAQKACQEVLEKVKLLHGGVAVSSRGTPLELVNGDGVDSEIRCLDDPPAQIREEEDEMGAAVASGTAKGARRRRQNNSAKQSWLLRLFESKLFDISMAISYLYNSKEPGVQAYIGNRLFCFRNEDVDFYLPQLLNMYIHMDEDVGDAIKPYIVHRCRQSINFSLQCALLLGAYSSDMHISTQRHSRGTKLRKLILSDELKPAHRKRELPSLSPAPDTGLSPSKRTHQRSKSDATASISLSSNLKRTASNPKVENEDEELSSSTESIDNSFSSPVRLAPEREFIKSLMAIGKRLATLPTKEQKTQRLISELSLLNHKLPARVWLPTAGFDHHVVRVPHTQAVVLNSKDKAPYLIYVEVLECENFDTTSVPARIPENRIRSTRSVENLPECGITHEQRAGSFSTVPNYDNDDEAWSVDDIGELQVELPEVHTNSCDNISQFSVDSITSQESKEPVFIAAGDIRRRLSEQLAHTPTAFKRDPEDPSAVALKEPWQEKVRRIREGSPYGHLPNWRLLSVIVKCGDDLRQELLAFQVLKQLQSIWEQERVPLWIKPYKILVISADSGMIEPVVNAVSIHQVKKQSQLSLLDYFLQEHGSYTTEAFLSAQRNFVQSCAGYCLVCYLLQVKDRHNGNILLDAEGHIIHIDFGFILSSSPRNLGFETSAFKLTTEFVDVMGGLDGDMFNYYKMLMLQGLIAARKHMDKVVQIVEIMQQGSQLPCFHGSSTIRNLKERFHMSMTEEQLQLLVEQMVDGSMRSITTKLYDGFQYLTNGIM
# [19] = target: Phosphatidylinositol 4-kinase beta (Homo sapiens) (UniProt Q9UBF8); settings: at 1 µM
# [20] = target: Sphingosine kinase 1 (Homo sapiens) (UniProt Q9NYA1); settings: at 0.1 µM;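 note: mean percent inhibition of SPHK1 activity, measured within the GSK PKIS screening panel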
# Sphingosine kinase 1 (Homo sapiens), sequence (Q9NYA1 whole entry): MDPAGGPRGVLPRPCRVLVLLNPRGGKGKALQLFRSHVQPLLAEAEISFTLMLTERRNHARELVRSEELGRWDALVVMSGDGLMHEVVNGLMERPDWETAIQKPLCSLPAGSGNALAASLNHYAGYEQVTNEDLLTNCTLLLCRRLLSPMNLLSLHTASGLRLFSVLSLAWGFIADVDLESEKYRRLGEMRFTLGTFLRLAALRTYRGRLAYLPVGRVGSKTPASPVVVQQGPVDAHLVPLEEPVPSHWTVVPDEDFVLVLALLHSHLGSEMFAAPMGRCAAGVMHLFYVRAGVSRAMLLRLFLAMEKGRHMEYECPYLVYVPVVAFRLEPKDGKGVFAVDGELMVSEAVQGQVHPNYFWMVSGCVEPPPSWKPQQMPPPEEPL
# Mitogen-activated protein kinase 3 (Homo sapiens), sequence (P27361 whole entry): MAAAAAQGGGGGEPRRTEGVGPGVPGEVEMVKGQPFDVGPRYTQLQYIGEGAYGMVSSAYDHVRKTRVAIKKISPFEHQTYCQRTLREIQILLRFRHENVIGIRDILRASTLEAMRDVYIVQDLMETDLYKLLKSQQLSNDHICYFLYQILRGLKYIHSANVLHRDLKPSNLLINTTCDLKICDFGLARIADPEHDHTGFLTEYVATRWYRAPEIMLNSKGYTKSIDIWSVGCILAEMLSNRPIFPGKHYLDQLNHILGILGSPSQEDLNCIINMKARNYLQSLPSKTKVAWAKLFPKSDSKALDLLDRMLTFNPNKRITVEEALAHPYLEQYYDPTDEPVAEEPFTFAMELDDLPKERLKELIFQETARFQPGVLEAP
# SRSF protein kinase 3 (Homo sapiens), sequence (Q9UPE1 whole entry): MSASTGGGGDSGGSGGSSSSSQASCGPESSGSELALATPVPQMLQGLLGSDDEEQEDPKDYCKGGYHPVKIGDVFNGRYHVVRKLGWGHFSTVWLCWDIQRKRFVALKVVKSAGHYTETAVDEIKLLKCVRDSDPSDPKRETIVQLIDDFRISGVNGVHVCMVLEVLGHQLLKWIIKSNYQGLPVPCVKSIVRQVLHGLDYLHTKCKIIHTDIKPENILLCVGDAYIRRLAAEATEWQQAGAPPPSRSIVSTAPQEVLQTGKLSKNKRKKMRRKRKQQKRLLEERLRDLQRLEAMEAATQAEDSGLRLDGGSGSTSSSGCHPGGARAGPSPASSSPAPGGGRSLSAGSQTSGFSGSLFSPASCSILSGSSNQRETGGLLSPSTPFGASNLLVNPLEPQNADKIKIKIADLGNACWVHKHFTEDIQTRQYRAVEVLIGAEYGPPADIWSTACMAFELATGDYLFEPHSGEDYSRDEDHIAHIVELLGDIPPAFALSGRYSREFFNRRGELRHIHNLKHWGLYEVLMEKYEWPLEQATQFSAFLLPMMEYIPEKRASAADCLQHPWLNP
SMILES,inhibition [1] [%],inhibition [2] [%],inhibition [3] [%],inhibition [4] [%],inhibition [5] [%],inhibition [6] [%],inhibition [7] [%],inhibition [8] [%],inhibition [9] [%],inhibition [10] [%],inhibition [11] [%],inhibition [12] [%],inhibition [13] [%],inhibition [14] [%],inhibition [15] [%],inhibition [16] [%],inhibition [17] [%],inhibition [18] [%],inhibition [19] [%],inhibition [20] [%]
CCn1c(-c2nonc2N)nc2c(C#CC(C)(C)O)nc(OC[C@H](N)c3ccccc3)cc21,2.26,3.21,-2.11,4.73,7.11,3.41,4.89,1.8,1.9,2.38,3.95,-2.57,-1.89,1.03,1.06,0.44,1.52,-2.33,0.6,0.65
COc1cccc(-n2ncc3c(N/N=C/c4ccc(F)cc4)ncnc32)c1,3.8,-0.53,1.02,2.2,7.4,4.13,6.02,6.87,6.81,-0.23,1.41,-0.75,2.6,3.46,19.1,0.55,17.3,-4.22,-5.29,2.72
CC(=O)Nc1cccc(C#Cc2cncnc2Nc2ccc(OCc3cccc(F)c3)c(Cl)c2)c1,3.68,1.32,-0.25,3.3,5.63,0.27,1.34,2.42,2.73,0.58,1.97,-1.41,-3.44,1.85,1.66,2.58,0.8,-0.32,-1.07,-0.47
Nc1nc(-c2ccc(F)cc2)c(-c2ccc3ncccc3n2)s1,3.86,-0.15,2.22,23.6,76.4,7.76,33.1,5.53,5.76,1.26,2.9,-1.42,1.42,7.33,20.4,7.18,32.8,8.12,7.23,0.08
COc1ccc2c(-c3ccnc(Nc4cccc(OC(F)(F)F)c4)n3)cnn2n1,3.9,-1.04,2.71,2.92,8.4,0.17,5.04,-1.73,7.58,1.78,2.47,-0.39,3.84,2.57,6.99,0.71,5.67,0.16,2.84,0
NC(=O)c1sc(-n2cnc3ccc(C(F)(F)F)cc32)cc1OCc1ccccc1Br,0.62,-1.67,-0.41,8.95,10.3,2.71,5.44,-1.12,3.69,1.64,2.37,-1.69,-2.85,3.78,4.29,1.52,4.21,-2.33,-2.08,2.38
COC(=O)Nc1nc2ccc(S(=O)(=O)c3ccc(NC(=O)Nc4cc(C(F)(F)F)ccc4F)cc3)cc2[nH]1,3.32,-1.38,-1.81,3.23,8.81,8.26,8.9,1.33,2.66,1.77,2.36,-1.52,-4.55,0.87,2.69,2.19,2.98,1.19,1.36,-0.71
FC(F)(F)c1cccc(-c2nn3ncccc3c2-c2ccnc(Nc3ccc4c(c3)OCCO4)n2)c1,2.04,-0.87,-0.58,30,73.7,14.1,52.2,0.07,3.46,3.07,2.93,-2.68,-5.33,1.87,3.02,1.36,4,-4.9,3.59,-1.16
